This note sets out measurements from PubChem BioAssay (EPA / NIEHS).

Read-out in assay [1]: Transforming growth factor beta 1 (TGFb1), TGFB1 (gene 7040)
In words: BSK_KF3CT_TGFb1: BioMAP Diversity Plus: KF3CT Assay for Transforming growth factor beta 1 (TGFb1) Biomarker Activity (AID 2283072). As to conditions: primary human keratinocytes with fibroblasts; actives raise or lower the signal. The essentials: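 ELISA quantifies TGF-b1 at 24 h post-dose in a primary human skin co-culture of keratinocytes and fibroblasts, with gain or loss judged against DMSO. Parallel SRB total-protein staining flags overt cytotoxicity.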

Read-out in assay [2]: C-C motif chemokine 2 (Homo sapiens) (UniProt P13500)
In words: BSK_KF3CT_MCP1: BioMAP Diversity Plus: KF3CT Assay for Monocyte Chemoattractant Protein 1 (MCP1/CCL2) Biomarker Activity (AID 2283073). Particulars: primary human keratinocytes with fibroblasts; actives raise or lower the signal. Put shortly: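 Keratinocytes and foreskin fibroblasts were co-cultured, dosed with chemical, and sampled 24 h later. MCP-1 was quantified by ELISA, and the endpoint was analyzed with bidirectional fitting using DMSO as negative control.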

Read-out in assay [3]: Matrix Metallopeptidase 9 (MMP9), MMP9 (gene 4318)
Description: BSK_KF3CT_MMP9: BioMAP Diversity Plus: KF3CT Assay for Matrix Metallopeptidase 9 (MMP9) Biomarker Activity (AID 2283074).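 For AC50: MMP9 protein level quantified by ELISA in the co-culture.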 As to conditions: primary human keratinocytes with fibroblasts; actives raise or lower the signal. The essentials:
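MMP-9 quantified by ELISA after 24 h chemical treatment of primary human skin keratinocyte/fibroblast co-cultures; gain or loss fitted against DMSO, with parallel SRB staining (0.1% SRB, 560 nm) for overt cytotoxicity.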

Read-out in assay [4]: urokinase plasminogen activator (uPA), PLAU (gene 5328)
In words: BSK_KF3CT_uPA: BioMAP Diversity Plus: KF3CT Assay for urokinase plasminogen activator (uPA) Biomarker Activity (AID 2283075). Particulars: primary human keratinocytes with fibroblasts; actives raise or lower the signal. Put shortly:
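ELISA read-out of uPA 24 h after dosing human skin keratinocytes co-cultured with foreskin fibroblasts. Signal change fitted both ways relative to DMSO; sulforhodamine B on parallel cultures marks overt cytotoxicity.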

Read-out in assay [5]: CD40, CD40 (gene 958)
In words: BSK_LPS_CD40: BioMAP Diversity Plus: LPS Assay for CD40 Biomarker Activity (AID 2283076). As to conditions: primary human HUVEC with PBMC; actives raise or lower the signal. Put shortly: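 CD40 signal, measured by ELISA, is fitted in both directions relative to DMSO vehicle. The system is an LPS-driven human vascular primary co-culture of endothelial cells and PBMC, sampled 24 h after compound addition.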

Read-out in assay [6]: E-selectin (Homo sapiens) (UniProt P16581)
In words: BSK_LPS_Eselectin: BioMAP Diversity Plus: LPS Assay for Eselectin Biomarker Activity (AID 2283077). Particulars: primary human HUVEC with PBMC; actives raise or lower the signal. Put shortly:
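Signal of E-selectin, detected by ELISA, served as the endpoint; cells were umbilical vein endothelium with PBMC, read 24 h after treatment. DMSO defined baseline, and both increases and decreases were fitted.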

Read-out in assay [7]: Interleukin-8 (IL8), CXCL8 (gene 3576)
Description: BSK_LPS_IL8: BioMAP Diversity Plus: LPS Assay for Interleukin-8 (IL8) Biomarker Activity (AID 2283078). Particulars: primary human HUVEC with PBMC; actives raise or lower the signal. Put shortly: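 Endothelial cells and PBMC from human donors are co-cultured, treated with chemicals and LPS, then assayed for IL-8 by ELISA after 24 h. Parallel SRB staining (0.1% SRB after 10% TCA fixation, 560 nm) flags cytotoxicity.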

A short description of assay [8]: BSK_LPS_SRB: Viability Assessment in the BioMAP Diversity Plus: LPS Assay (AID 2283079).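 Note: total protein by sulforhodamine B absorbance as a cytotoxicity measure; measured one day after compound addition; fitted in both directions against DMSO so loss or gain of signal counts.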 As to conditions: primary human HUVEC with PBMC. The essentials:
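Overt cytotoxicity was gauged by sulforhodamine B total-protein staining in a primary human vascular endothelial and mononuclear cell co-culture 24 h post-dosing. Activity was fitted in both directions relative to DMSO.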

Read-out in assay [9]: Interleukin-1 alpha (IL1a), IL1A (gene 3552)
In words: BSK_LPS_IL1a: BioMAP Diversity Plus: LPS Assay for Interleukin-1 alpha (IL1a) Biomarker Activity (AID 2283080). Particulars: primary human HUVEC with PBMC; actives raise or lower the signal. Put shortly:
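Measured: IL-1 alpha via ELISA at 24 h in LPS-activated human umbilical vein endothelium–PBMC co-culture. Baseline: DMSO, bidirectional fitting.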

Read-out in assay [10]: Monocyte Chemoattractant Protein-1 (MCP1), CCL2 (gene 6347)
In words: BSK_LPS_MCP1: BioMAP Diversity Plus: LPS Assay for Monocyte Chemoattractant Protein-1 (MCP1) Biomarker Activity (AID 2283081).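 For AC50: secreted MCP-1 protein quantified by ELISA in culture supernatant.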 Particulars: primary human HUVEC with PBMC; actives raise or lower the signal. The essentials: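 LPS-stimulated HUVEC/PBMC co-culture; chemical, 24 h; MCP-1 by ELISA; bidirectional fit vs DMSO; cytotoxicity via SRB (0.1% stain, 10% TCA fix, 560 nm) in parallel wells.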

Assay [11] can be described thus: BSK_LPS_PGE2: BioMAP Diversity Plus: LPS Assay for Prostaglandin E2 (PGE2) Biomarker Activity (AID 2283082). As to conditions: primary human HUVEC with PBMC; actives raise or lower the signal. Put shortly: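 PGE2 release measured by ELISA in an LPS-activated co-culture of human umbilical vein endothelial cells and peripheral blood mononuclear cells, read at 24 h post-dosing. DMSO served as baseline for bidirectional curve fitting.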

Read-out in assay [12]: Macrophage colony-stimulating factor (MCSF), CSF1 (gene 1435)
Description: BSK_LPS_MCSF: BioMAP Diversity Plus: LPS Assay for Macrophage colony-stimulating factor (MCSF) Biomarker Activity (AID 2283083). As to conditions: primary human HUVEC with PBMC; actives raise or lower the signal. Put shortly: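 Compound is added to a human vascular primary co-culture of umbilical vein endothelium and blood mononuclear cells. After 24 h, M-CSF is quantified by ELISA. Signal changes are fitted in both directions against DMSO.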

Read-out in assay [13]: Tissue Factor, F3 (gene 2152)
Description: BSK_LPS_TissueFactor: BioMAP Diversity Plus: LPS Assay for Tissue Factor Biomarker Activity (AID 2283084). Particulars: primary human HUVEC with PBMC; actives raise or lower the signal. Put shortly: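 In this co-culture system of umbilical vein endothelium with PBMC, stimulated with LPS, cell-surface CD142 is detected by ELISA at 24 h. Endpoint values derive from bidirectional fitting, DMSO serving as baseline.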

Read-out in assay [14]: Tumor necrosis factor (Homo sapiens) (UniProt P01375)
Description: BSK_LPS_TNFa: BioMAP Diversity Plus: LPS Assay for Tumour Necrosis Factor alpha (TNFa) Biomarker Activity (AID 2283085).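 For AC50: TNFa protein level quantified by ELISA in the co-culture.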 Particulars: primary human HUVEC with PBMC; actives raise or lower the signal. The essentials:
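TNFa was quantified by ELISA in LPS-activated co-cultures of human endothelial cells and PBMC, 24 h post-dosing. Both increases and decreases versus DMSO were fitted.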

Read-out in assay [15]: CD38, CD38 (gene 952)
Description: BSK_SAg_CD38: BioMAP Diversity Plus: SAg Assay for CD38 Biomarker Activity (AID 2283087). As to conditions: primary human HUVEC with PBMC; actives raise or lower the signal. The essentials:
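CD38 quantified by ELISA (fluorescence) in a superantigen-activated endothelial cell–PBMC co-culture at 24 h post-dose. Activity fitted in both directions relative to DMSO; parallel SRB and Alamar Blue cytotoxicity read-outs.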

Read-out in assay [16]: CD40, CD40 (gene 958)
Description: BSK_SAg_CD40: BioMAP Diversity Plus: SAg Assay for CD40 Biomarker Activity (AID 2283088). As to conditions: primary human HUVEC with PBMC; actives raise or lower the signal. The essentials: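 Fluorescence ELISA read-out of CD40 from umbilical vein endothelium plus peripheral blood mononuclear cells, sampled 24 h after dosing. Values come from bidirectional curve fitting with DMSO as baseline.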

Read-out in assay [17]: CD69, CD69 (gene 969)
Description: BSK_SAg_CD69: BioMAP Diversity Plus: SAg Assay for CD69 Biomarker Activity (AID 2283089).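 For AC50: cell surface CD69 protein quantified by ELISA with fluorescence detection.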 As to conditions: primary human HUVEC with PBMC; actives raise or lower the signal. Put shortly: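 Values derive from bidirectional fitting relative to DMSO vehicle. Cells: umbilical vein endothelium plus peripheral blood mononuclear cells, treated 24 h before fluorescent ELISA for CD69.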

Read-out in assay [18]: Monocyte Chemoattractant Protein-1 (MCP1), CCL2 (gene 6347)
Description: BSK_SAg_MCP1: BioMAP Diversity Plus: SAg Assay for Monocyte Chemoattractant Protein-1 (MCP1) Biomarker Activity (AID 2283090). Particulars: primary human HUVEC with PBMC; actives raise or lower the signal. Put shortly:
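Values derive from bidirectional fitting of ELISA-measured MCP1 against DMSO controls. Readings were taken 24 h after dosing human vascular endothelial cells co-cultured with peripheral blood mononuclear cells under superantigen stimulation.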

Read-out in assay [19]: E-selectin (Homo sapiens) (UniProt P16581)
In words: BSK_SAg_Eselectin: BioMAP Diversity Plus: SAg Assay for Eselectin Biomarker Activity (AID 2283091). As to conditions: primary human HUVEC with PBMC; actives raise or lower the signal. The essentials:
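Primary human endothelial cells and peripheral blood mononuclear cells were co-cultured and exposed to chemical for 24 hours. E-selectin levels were then quantified by ELISA, with bidirectional curve fitting normalised to DMSO controls.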

Read-out in assay [20]: Vascular cell adhesion molecule 1 (VCAM1), VCAM1 (gene 7412)
In words: BSK_LPS_VCAM1: BioMAP Diversity Plus: LPS Assay for Vascular cell adhesion molecule 1 (VCAM1) Biomarker Activity (AID 2283086). Particulars: primary human HUVEC with PBMC; actives raise or lower the signal. Put shortly:
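VCAM-1 quantified by ELISA in an LPS-activated co-culture of human endothelial cells and peripheral blood mononuclear cells, read 24 h post-treatment. Fitted in both directions versus DMSO; parallel SRB staining flags overt cytotoxicity.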

Several values for one entry are separate records, joined by “and”; a condition that tells them apart may be missing. Equal values may be shown once. The source holds several records for some structures; these can differ, active in one and inactive in another. Activity calls are given as the source filed them. Rule for the calls: active = hit-call score of the fitted dose curve at least 0.9, where 1 is the maximum; inactive = score below 0.9.

Tumor necrosis factor (Homo sapiens), sequence (P01375 whole entry, looked up): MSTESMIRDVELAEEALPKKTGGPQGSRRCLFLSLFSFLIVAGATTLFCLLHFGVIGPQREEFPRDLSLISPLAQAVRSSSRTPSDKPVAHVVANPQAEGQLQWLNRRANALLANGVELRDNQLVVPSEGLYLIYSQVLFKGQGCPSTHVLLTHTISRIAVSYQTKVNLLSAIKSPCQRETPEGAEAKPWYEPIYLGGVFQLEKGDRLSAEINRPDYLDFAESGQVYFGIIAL
E-selectin (Homo sapiens), sequence (P16581 whole entry, looked up): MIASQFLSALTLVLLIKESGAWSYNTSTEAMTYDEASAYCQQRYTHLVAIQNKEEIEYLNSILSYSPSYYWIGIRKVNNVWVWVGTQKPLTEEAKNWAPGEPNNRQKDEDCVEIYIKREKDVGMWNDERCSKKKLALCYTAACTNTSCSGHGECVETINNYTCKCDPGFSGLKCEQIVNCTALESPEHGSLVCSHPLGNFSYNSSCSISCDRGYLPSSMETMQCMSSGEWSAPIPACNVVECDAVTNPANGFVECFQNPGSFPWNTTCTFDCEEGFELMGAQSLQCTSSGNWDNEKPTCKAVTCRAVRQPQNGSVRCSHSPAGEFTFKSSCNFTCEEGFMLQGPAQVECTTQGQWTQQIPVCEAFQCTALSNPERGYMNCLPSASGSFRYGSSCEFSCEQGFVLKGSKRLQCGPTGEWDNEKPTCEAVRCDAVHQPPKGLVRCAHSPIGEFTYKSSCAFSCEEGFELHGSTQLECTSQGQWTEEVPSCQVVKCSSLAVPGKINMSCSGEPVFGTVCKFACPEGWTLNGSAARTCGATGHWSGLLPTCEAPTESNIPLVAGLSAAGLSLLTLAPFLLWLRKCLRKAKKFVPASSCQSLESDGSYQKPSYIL

Consider `C[C@@H]1C[C@H]2[C@@H]3CCC4=CC(=O)C=C[C@]4(C)[C@@]3(F)[C@@H](O)C[C@]2(C)[C@@]1(O)C(=O)COP(=O)(O)O`, for which the result in assay [1], in [2], in assay [3], in [4], in assay [5] and in [6] was inactive. Also, the outcome in [7], in assay [8], in [9], in [10], in [11] and in [12] was inactive. Further, the outcome in [13], in assay [15], in assay [16], in assay [17] and in [18] was inactive. The AC50 (usually the concentration giving half of the maximal activity seen) in assay [11] is 9.37 µM (active) and 3.63 µM (active); in assay [14] it was 4.47 µM (active) and 3.6 µM (active) and 5.06 µM (active); in [16], 2.65 µM (active); in assay [19], 2.96 µM (active) and 1.73 µM (active) and 1.25 µM (active).
With `O=c1c(-c2ccc(O)cc2)coc2cc(O)ccc12`, the result in assay [1], in [2], in [4], in [5], in assay [6] and in assay [7] was inactive. Besides, the outcome in assay [8], in assay [9], in assay [12], in assay [14], in [15] and in assay [16] was inactive. Further, the result in [17], in assay [18] and in assay [19] was inactive. Further, the AC50 in assay [3] is 20 µM (active); in assay [10], 20 µM (active); in assay [13] it was 26.5 µM (active); in assay [20], 20 µM (active).
`NC(=O)N1C(=O)C(C(=O)c2cc(Cl)cs2)c2cc(F)c(Cl)cc21` (stereo unspecified): the AC50 in assay [1] was 7.48 µM (active); in [3], 4.33 µM (active); in [4], 12.5 µM (active); in [5] it was 17.7 µM (active); in assay [6] it was 1.47 µM (active); in assay [8], 20 µM (active). The AC50 is 20 µM (active) in assay [9]; 5.47 µM (active) in [10]; 345 nM (active) in assay [11]; 11.1 µM (active) in assay [13]; 24.9 µM (active) in [15]; 16.4 µM (active) in assay [16]. Further, the AC50 in [17] is 20 µM (active); in [18], 5.4 µM (active); in assay [19], 8.61 µM (active). For the same compound, the outcome in assay [2], in [7] and in [14] was inactive.
As to `ClC1=C(Cl)C(Cl)(Cl)C(Cl)=C1Cl`, the AC50 in assay [1] was 9.02 µM (active); in assay [2], 9.19 µM (active); in [3], 9.06 µM (active); in assay [4], 10.7 µM (active); in assay [5], 10.2 µM (active); in assay [6] it was 11.9 µM (active). In addition, the AC50 in assay [7] was 13.9 µM (active); in [8] it was 11.4 µM (active); in [9], 10.1 µM (active); in assay [10], 12.3 µM (active); in assay [11], 11600 nM (active); in [13], 9.9 µM (active). Besides, the AC50 was 18.4 µM (active) in assay [14]; 9.81 µM (active) in assay [20]; 7.55 µM (active) in [15]; 8.3 µM (active) in assay [16]; 8.69 µM (active) in [17]; 10.6 µM (active) in assay [18]. In addition, the AC50 in assay [19] was 8.69 µM (active).
Consider `CCC(C)(C)C1CCC(O)CC1` (stereo unspecified), for which the result in [1], in assay [2], in assay [3], in assay [4], in [5] and in assay [6] was inactive. Also, the result in assay [7], in [8], in assay [9], in assay [10], in assay [11] and in assay [12] was inactive. In addition, the outcome in assay [13], in assay [14], in assay [15], in [16], in assay [17] and in assay [18] was inactive. Also, the outcome in assay [19] was inactive.
